A structure can be active in one record and inactive in another. Calls of active or inactive are those of the source. Rule for the calls: active = hit-call score of the fitted dose curve at least 0.9, where 1 is the maximum; inactive = score below 0.9.
Assay: ATG_DR4_LXR_CIS: Attagene CIS-FACTORIAL HepG2 Assay for human Liver X Receptor (LXR), DR4 submotif (AID 2282929)
Conditions: HepG2 Attagene DR4 cis-reporter, mRNA transcription; actives raise or lower the signal
Method: ATG_CIS is a cell-based, multiplexed-readout assay that uses HepG2, a human liver cell line, with measurements taken at 24 hours after chemical dosing in a 24-well plate.ATG_DR4_LXR_CIS is one of 52 assay component(s) measured or calculated from the ATG_CIS assay. It is designed to make measurements of mRNA induction, a form of inducible reporter, as detected with fluorescence intensity signals by Reverse transcription polymerase chain reaction (RT-PCR) and Capillary electrophoresis technology.Data from the assay component ATG_DR4_LXR_CIS was analyzed into 1 assay endpoint. This assay endpoint, ATG_DR4_LXR_CIS, was analyzed with bidirectional fitting relative to DMSO as the negative control and baseline of activity. Using a type of inducible reporter, measures of mRNA for gain or loss-of-signal activity can be used to understand the reporter gene at the transcription factor-level as they relate to the gene NR1H2 and NR1H3. Furthermore, this assay endpoint can be referred to as a primary readout, because this assay has produced multiple assay endpoints where this one serves a reporter gene function. To generalize the intended target to other relatable targets, this assay endpoint is annotated to the nuclear receptor intended target family, where the subfamily is non-steroidal.
Human liver HepG2 cells are transiently transfected with multiple reporter transcription units (MRTUs) in 6-well plates using FuGene 6 reagent (Roche; 3 ml FuGene/1 mg DNA). The MRTU constructs are regulated by a cis-regulating element (promoter). […] A major difference between the CIS and TRANS system is that in CIS activities of endogenous TFs are measured, whereas the TRANS assay evaluates changes in activities of exogenous, chimeric NR-Gal4 proteins. […] At the end of 24 hour incubation, total RNA was isolated using TriZol reagent (Invitrogen). The isolated RNA is then reverse-transcribed using oligo(dT) primer and Mo-MLV reverse transcriptase (Invitrogen) with DNAse I (Ambion) treatment for 30 min. The one-tenth of the produced cDNA was amplified by PCR using Taq DNA polymerase (Invitrogen) and two reporter sequence-specific primers. The PCR products were fluorescently labeled by primer extension with 6-arboxyfluorescein (6-FAM) 5'-labeled reporter sequence-specific primer (2 min at 95 C, 20 s at 68 C and 10 min at 72 C) and these products were digested with 5U of HpaI (New England Biolabs) for 2h at 37 C. The fragments were purified using Qiaquick PCR columns (Qiagen), analyzed on an ABI 3130xL genetic analyzer (Applied Biosystems) with peak positions identified by using a set of X-rhodamine (ROX)-labeled MapMarker1000 molecular weight standards (BioVentures). The raw capillary electrophoresis data was processed using Attagraph software (Attagene).

| Structure (SMILES) | outcome | AC50 |
| --- | --- | --- |
| COP(=S)(OC)SCN1C(=O)c2ccccc2C1=O | inactive | – |
| Nc1cc(Cl)cc(C(=O)O)c1Cl | inactive | – |
| Oc1ccccc1Cl | inactive | – |
| CC(O)CCO (stereo not given) | inactive | – |
| Clc1ccc(C(c2ccc(Cl)cc2)C(Cl)Cl)cc1 | – | 17.1 µM (active) |
| O=[N+]([O-])c1ccc(Oc2ccc(Cl)cc2Cl)cc1 | – | 48.1 µM (active) |
| CCCCC(CC)COC(=O)c1ccc(C(=O)OCC(CC)CCCC)c(C(=O)OCC(CC)CCCC)c1 (stereo not given) | inactive | – |
| Cc1cccc(N)c1N | inactive | – |
| c1ccc2c(c1)oc1ccccc12 | inactive | – |
| C=CCc1ccc2c(c1)OCO2 | inactive | – |
| CCCCCCCCn1sccc1=O | inactive | – |
| Clc1ccccc1Cl | inactive | – |
| C[C@]12C=CC3=C4CCC(=O)C=C4CC[C@H]3[C@@H]1CC[C@@H]2O | inactive | 19.8 µM (active) |
| CCOC(=O)[C@]1(c2ccccc2)Oc2ccccc2[C@@H]1N | – | 52.4 µM (active) |
| CN(C)[C@@H]1C(=O)C(C(N)=O)=C(O)[C@@]2(O)C(=O)C3=C(O)c4c(O)cccc4[C@@](C)(O)[C@H]3C[C@@H]12 | inactive | – |
| c1ccc(C2CO2)cc1 (stereo not given) | inactive | – |
| N#CC(Br)(Br)C(N)=O | inactive | – |
| CC(C)COC(=O)c1ccccc1C(=O)OCC(C)C | – | 73 µM (active) |
| OCCOCCO | inactive | – |
| N#CC(Br)Br | inactive | – |

| Structure (SMILES) | outcome | AC50 |
| --- | --- | --- |
| COC(=O)Nc1nc2ccccc2[nH]1 | inactive | – |
| CC(C)(OOC(C)(C)c1ccccc1)c1ccccc1 | – | 63.9 µM (active) |
| COc1cc(C=O)cc2c1[C@H](COC(N)=O)[C@]1(OC(C)=O)ON2C[C@H]2[C@@H]1N2C(C)=O | – | 0.0512 µM (active) |
| O=C1CCCO1 | inactive | – |
| [Cl-].[Cl-].[Hg+2] | – | 33.4 µM (active) |
| Cn1cc(-c2ccccc2)c(=O)c(-c2cccc(C(F)(F)F)c2)c1 | – | 73.7 µM (active) |
| Brc1ccc(Oc2ccccc2)cc1 | – | 155 µM (active) |
| Cc1ccc(N)c(N)c1 | inactive | – |
| [O-][Cl+]O | inactive | – |
| CC(C)(O)c1cnn2c(-c3ccc(F)c(-c4c(F)cccc4C#N)c3)cnc2n1 | – | 27.5 µM (active) |
| CN(C)c1ccc(C(=O)c2ccc(N(C)C)cc2)cc1 | inactive | – |
| CCC(C)c1ccc(O)cc1 (stereo not given) | – | 100 µM (active) |
| CNC(=O)Oc1cccc2c1OC(C)(C)C2 | inactive | – |
| C[N+](C)(C)CC1CO1 (stereo not given) | inactive | – |
| CCOc1cccc(C2(N3CCN(c4ccccc4)CC3)CCC(C)CC2)c1 (stereo not given) | inactive | – |
| c1ccc2c(c1)-c1cccc3cccc-2c13 | inactive | – |
| ClC1=C(Cl)[C@]2(Cl)[C@H]3[C@H]([C@@H]4C=C[C@H]3C4)[C@@]1(Cl)C2(Cl)Cl | – | 25.9 µM (active) |
| CC(C)(C)OOC(=O)c1ccccc1 | inactive | – |
| c1ccc(N=Nc2ccccc2)cc1 | – | 100 µM (active) |

Reference: PubChem BioAssay (EPA / NIEHS)
